Screening data from PubChem.
Pf Dd2 growth – Plasmodium falciparum Dd2 growth inhibition; P. falciparum Dd2 growth, SYBR Green, 72 h; Potency, µM (top dose mostly 28.9 µM), without a hit: at the top dose activity, negative = inhibition, hits mostly inhibitors; hit rate 4.3% among 120,000; AID 1347417; active = well fitted inhibition curve with a large enough effect;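 note: plate controls were DMSO vehicle for no effect and reference drug for full effect; nearly all actives have a fitted effect of over 65% in size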
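Infected erythrocytes (Dd2, 0.3% parasitemia, 2.5% hematocrit final) are added to compound in RPMI-1640/Albumax II medium, grown 72 h at 37C in low oxygen, then lysed with saponin/Triton-X containing SYBR Green and read by fluorescence.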
* = called active by the depositor; i = inactive; [ ] = another dose, or the depositor's remark. Many of the other results were omitted from the sample, so hits are more common in it than they were. Potency is the fitted concentration of half-maximal effect.

SMILES	Pf Dd2 growth
Cc1ccccc1C(=O)Nc1ccc2nc(N3CCCCC3)cc(C)c2c1	i
CN1CC(=O)N(c2ccccc2)Cc2c(NCCOc3ccccc3)ncnc21	i
CN1CCCC1CCNc1nccc(-c2cnn(-c3ccc(F)cc3)c2)n1 (stereo unspecified)	8.91µM*
Cc1cc(=O)n(CC(=O)Nc2ccc(C)c(C)c2)c(N(C)Cc2ccccc2)n1	i
CCc1cccc(C)c1NC(=O)Cn1c(N(C)Cc2ccccc2)nc(C)cc1=O	11.2µM*
Cc1ccc(C(=O)N2CCC3(CC2)NC(=O)c2ccccc2O3)cc1	i
COc1ccccc1CN1Cc2cc(NC(=O)c3ccc4c(c3)OCO4)ccc2OC(C)C1=O (stereo unspecified)	3.98µM*
Cc1c(CNCCCc2ccccc2)c(C(=O)O)c(C)n1Cc1cccc(Cl)c1	8.91µM*
O=C(NCc1cccs1)C1=NO[C@@H]2CN(c3cccnc3)C[C@H]12	31.6%[44.1 µM]
O=C1c2cc(N3CCOCC3)nc(-c3cccc(F)c3)c2CN1CC1CC1	i
CC(C)NC(=O)c1nc(-c2cccc(C(F)(F)F)c2)c2ccccn12	-10.4%[44.1 µM]
FC(F)(F)CN1C2CCC1CN(c1nccc(C(F)(F)F)n1)C2	16.4%
O=C(N[C@@H]1CN(C(=O)Nc2ccccc2)CCC[C@H]1O)c1ccc(OCc2ccccc2)cc1	-16.0%
COCCn1c(CN2CCn3nc(C#N)cc3C2)nnc1C1CC(N)C1 (stereo unspecified)	-9.3%
CCCN(CCC)CC(O)Cn1cc(/C=C/C(=O)c2ccc(OC)cc2)c2ccccc21 (stereo unspecified)	3.16µM*
CN(C)C(=O)c1ccc(-c2cc(NC3CCCC3)nc3[nH]ccc23)o1	8.91µM*
CC(C)Cc1cnc(C2CCCN(C(=O)OC(C)(C)C)C2)[nH]1 (stereo unspecified)	7.08µM*
COc1cccc(N2C(=O)NC(=NC3CCCC3)C23CCN(C(=O)c2ccccc2)C3)c1 (stereo unspecified)	-21.4%
CN(C)c1nc2c(c(=O)[nH]1)CCN(Cc1cc(F)ccc1F)CC2	18.9%[5.79 µM]
CCC1Oc2ccc(NC(=O)c3ccccc3F)cc2CN(Cc2ccc(OC)cc2)C1=O (stereo unspecified)	i
O=C(Cc1c[nH]c2ncc(-c3ccccc3Oc3ccccc3)cc12)NCc1cccnc1	i
O=C(Cn1c2c(c(=O)n1Cc1ccccc1)CCN(Cc1ccccc1)C2)NCc1ccc2c(c1)OCO2	-6.4%
COc1ccc(C)cc1NC(=O)C(=O)NCC1(c2ccccc2)CCCC1	14.9%
c1ccc(-c2ccc(CNCc3cccs3)o2)cc1	i
C=CCNC(=O)c1cnn2c1CN(C(=O)OC)CC2	7.8%[44.1 µM]
SMILES	Pf Dd2 growth
CN(Cc1cc(-c2ccccc2)no1)Cc1ncccc1C(=O)O	1.0%
CCCCC(=O)N1CCC2(CC1)Nc1ccccc1NC2=O	-3.9%
O=C(CC1CCCCC1)N1CC(c2nnc(-c3ccncc3)o2)C2(CCOCC2)C1 (stereo unspecified)	-0.2%
CN(CCc1ccccc1)C(=O)c1cc2c(s1)CCN(C(=O)c1ccc(Cl)cc1)C2	-2.4%
COc1ccc(NC(=O)c2sc3nc4c(cc3c2N)CCCCCC4)cc1	22.4%
Clc1ccccc1-c1nc(Nc2ccccc2)nc2ccc(Br)cc12	-17.4%
O=C(c1ccc(Cl)cc1)N1CCC(OC2CCN(Cc3cccnc3)CC2)CC1	i
COc1ccc(Cl)cc1NC(=O)CSC1=Nc2ccccc2C2=NC(CC(=O)NCc3cccs3)C(=O)N12 (stereo unspecified)	11.2µM*
Cc1cnc(CCNC(=O)Nc2ccc3c(c2)OCCO3)n1Cc1ccc(F)cc1	-5.8%
CCOc1ccc(NCc2cccn2-c2nnc(N3CCC(C(=O)NCc4cccc(OC)c4)CC3)s2)cc1	i
O=C(NC1CCN(c2cc(-c3ccccc3)[nH]n2)CC1)c1cc2ccccc2[nH]1	i
COc1cc2c(cc1Oc1ccccc1)NC(=O)C21CCN(C(=O)c2cccc(O)c2)CC1	i
Cc1ccc(C)c(NC(=O)Cn2c(N3CCN(c4ccccc4)CC3)nc(C)cc2=O)c1	-42.1%
CCCNC1(Cc2cc(C(=O)N3CCCCC3)on2)COC1	-0.7%[44.1 µM]
O=C(c1cccc(Cl)c1)N1CCC(N2CC3CCCN3C2=O)CC1 (stereo unspecified)	19.6%
O=C(NCCOc1ccccc1)[C@@H]1C[C@@H](c2ccc(F)cc2)N([S+](=O)([O-])c2cccnc2)C1	-22.0%
O=C1c2[nH]nc(-c3ccccc3O)c2C(c2ccccc2F)N1Cc1cccnc1 (stereo unspecified)	10.4%
Oc1ccc(-c2nc(C3CC3)nc3c2CCN(Cc2ccccc2)CC3)cc1	-8.2%
Cc1cc(C)n(-c2nnc(Nc3ccc(C)c(Cl)c3)c3ccccc23)n1	i
COc1cccc(-c2nc3cc4c(cc3cc2CN2CCSCC2)OCO4)c1OC	11.2µM*
CCOC(=O)c1c(NC(=O)CS(=O)(=O)c2ccc(C)cc2)sc2c1CCCCC2	43.1%
O=C(NCc1nnc2cc(-c3nc(C4CC4)no3)ccn12)c1ccoc1	-22.4%
CN(C)C(=O)c1ccc(-c2ncc3c(n2)OCCN(Cc2ccccc2)C3=O)cc1	2.24µM*
Cc1cccc(C)c1NC(=O)Cn1cccc1-c1nc(-c2ccc(F)cc2)no1	36.5%
Cc1cccc(NC(=O)N2CCc3c(c4ccccc4n3C)C2)c1C	i
SMILES	Pf Dd2 growth
Cc1cccc(-c2noc([C@@H]3Cc4nc[nH]c4CN3C(=O)Nc3cccc(C#N)c3)n2)c1	-26.7%[44.1 µM]
COc1ccc(CNC(=O)CCc2c(C)nc3cc(-c4ccc(OC)cc4OC)nn3c2C)cc1	11.2µM*
CNC(=O)Nc1cccn2nc(-c3ccccc3)nc12	i
CC[C@H]1CN(S(=O)(=O)c2ccc(OC)cc2)CC[C@H]1CC(=O)NCc1ccc(OC)cc1	i
CN(C)CCN1CCCN(C(=O)CCc2ccccc2)c2ccccc21	7.08µM*
CCCOc1cccc(C2c3c(-c4ccccc4O)n[nH]c3C(=O)N2Cc2ccco2)c1 (stereo unspecified)	5.62µM*
COc1cc(F)cc(-c2ncc3c(n2)OCCN(C)C3=O)c1	i
COC[C@@H]1[C@H](NC(=O)c2cnc(-c3cccnc3)nc2C)[C@@H]2CCO[C@H]12	-5.3%
Cc1nc(N2CCN(C(=O)Cc3ccc(Cl)cc3)CC2)cc(C(F)(F)F)n1	3.98µM*
COc1ccc2c(CNCc3ccccc3OC)c(C(=O)O)n(Cc3ccc(F)cc3Cl)c2c1	273.7%[0.0462 µM]
CCOC(=O)Cn1cc2c(c1-c1ccc(Cl)cc1)c(=O)n(C)c(=O)n2C	-6.9%
COc1cc(OC)cc(C(=O)NC2CCN(c3cc(-c4ccccc4)[nH]n3)CC2)c1	-22.5%
O=C(Nc1ccc(-c2nnc3n2CCCC3)cc1)c1cc(-c2ccccc2)n[nH]1	14.1µM*
CC(C)NC(=O)c1nc(-c2cccnc2)c2cnccn12	i
Cc1ccc(CN2C(=O)NC3(CCN(C(=O)c4ccccn4)CC3)C2=O)cc1	15.5%
C[C@H](C(=O)NCCN1CCOCC1)C1CC[C@@]2(C)Cc3sc(CSc4ccccc4)nc3[C@@H](C)[C@@H]2[C@H]1O (stereo partly specified)	i
CCN(C(=O)C1CCN(S(=O)(=O)c2cc(Br)cc3c2N(C(C)=O)CC3)CC1)c1cccc(C)c1	5.01µM*
Cc1ccc(NC(=O)Nc2nc3c(s2)CCCCCC3)cc1C	-18.9%
